Screening data as filed in PubChem.
GSIS activator – GLuc luminescence reporter in INS-1E cells, primary screen for activators of glucose-dependent secretion of insulin; activation, % at 16.6 µM; INS-1E GLuc reporter insulin secretion, 2-3 h; 370,000 tested, 0.61% active; AID 743287;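 active = lowest replicate activation of at least 40%, so every replicate reaches that level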;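 note: 0% = median of neutral control wells and 100% = median of IBMX positive control wells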
AF4-AF9 inh – inhibitors of human MLL-AF4/AF9 interaction. AlphaScreen, biotin-AF4 peptide binding to FLAG-AF9. P42568. inhibition, % at 10 µM. 350,000 tested, 0.47% active;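 active = every replicate reaching a set inhibition limit, whatever the replicate mean, cut at about 25% in these data; inconclusive = mean inhibition reaches that limit but some replicates miss it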;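 note: 0% = plate neutral control median and 100% = total signal loss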
NSD2 HMT inh – NSD2 (human) methyltransferase inhibition. O96028. NSD2 peptide methylation, AlphaScreen, 120 min. inhibition, % at 12.5 µM. 310,000 tested, 0.54% active; in the data active = inhibition above about 50%
PGC1a acetyl inh – PGC1a acetylation modulation, inhibitor mode; inhibition, % at 15.6 µM; 350,000 tested, 0.17% active; U2OS PGC1a acetylation, AlphaScreen anti-acetyl-lysine; with virally co-expressed GCN5 acetyltransferase;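 active = every replicate shows inhibition of at least 40%; inconclusive = mean inhibition at least 40% but some replicate below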;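 note: 0% = neutral control wells and 100% = positive control wells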
HIV Env fusion – blocks HIV Env-driven cell-cell fusion; inhibition, % at 12.3 µM; 360,000 tested, 1.1% active; HeLa-JRFL Env/CEM21 cell fusion, luciferase;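 active = mean replicate inhibition score of at least 50 and every replicate individually at or above 50; inconclusive = only one of the two criteria met; inactive = mean below 50 and not all replicates reaching 50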;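 note: 0% = plate neutral controls and 100% = maraviroc near 300 nM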
* = called active by the depositor; ? = inconclusive; · = no result shown; [ ] = dose if it differs, or a comment. Only some compounds are listed: those with a hit (about 2.1% of all), similar ones and a draw of the others.

SMILES	GSIS activator	AF4-AF9 inh	NSD2 HMT inh	PGC1a acetyl inh	HIV Env fusion
O=C(NCCNC1CCCCC1)c1ccco1	13	-1	-2	8	1
CC(=O)c1cccc(NC(=S)NC(=O)c2ccccc2Br)c1	-1	-9	-1	·	-1
CCOc1ccc(CCNC(=O)CCc2nc3ccccc3[nH]2)cc1OCC	31	-1	-2	0	-18
O=C(CN(Cc1ccccc1)C1=NCCS1)c1ccc(Cl)cc1	-8	-4	-6	·	14
CC1CCN(c2nc(/C=C/c3ccccc3)nc3ccccc23)CC1	11	32*	-2	·	-2
Nc1c(N2CCCC2)cc(Cl)c2nonc12	·	·	·	5	·
C[C@@H]1CN([C@@H](C)CO)C(=O)c2cc(NS(=O)(=O)c3ccc(Cl)cc3)ccc2O[C@H]1CN(C)Cc1ccccc1	-16	25*	·	5	-17[16.7 µM]
COc1ccc(NC(=O)Nc2ccc3c(c2)C(=O)N([C@@H](C)CO)C[C@H](C)[C@H](CN(C)CC2CCCCC2)OCCCC[C@H](C)O3)cc1	-9	0	·	-8	55*[16.7 µM]
O=C(c1ccccc1)N1CCN(c2ncnc3sc4c(c23)CCC4)CC1	·	·	-1	23	87*
CC(C)[C@H]1CC[C@@H](C)C(C(=O)c2ccccc2)C1=O (stereo not given in full)	-2	58*	-2	-13	·
COc1cc2c(cc1OC)-c1cc(N3CCc4ccccc43)nc(=O)n1CC2	43*	-2	-1	14	11
O=C1CCC(N2C(=O)c3ccccc3C2=O)C(=O)N1 (stereo not given)	-8	-1	·	1	3
O=C(CCNS(=O)(=O)c1cccs1)N1CCN(c2cccc(Cl)c2)CC1	-30	-2	0	·	-4
c1ccc2c(c1)ncn2CCCCOc1ccc2c(c1)CCC2	·	·	-1	·	88*
COc1cc(OC)c(OC)cc1/C=N/n1c(C)nc2ccccc2c1=O	43*	2	-1	-26	3
NC(=S)NN=Cc1nccc2c(C(F)(F)F)cccc12	-24	-1	3	2	?
COc1ccccc1CNS(=O)(=O)c1cc(CN2C(=O)c3cccnc3C2=O)ccc1OC	28	-6	-3	0	-25
Cc1ccc2c(c1)c(-c1ccccc1)nc1nncn12	46*	-4	·	-2	-29
Cc1ccc(-c2nc3c(=O)n(C)c4ccccc4c3o2)cc1	79*	·	4	-2	-55
O=C(COC(=O)c1ccccc1)Nc1ncc([N+](=O)[O-])s1	-53	-4	83*	2	-6
Cc1no[n+]([O-])c1COc1cccc(/C=N/Nc2nncn2N)c1	·	-27	·	50*	50
NC(=O)c1c(NC(=O)C(=O)N2CCOCC2)sc2c1CCCC2	1	-2	0	3	-5
O=C(CS(=O)(=O)c1cn(CC(=O)N2CCCC2)c2ccccc12)Nc1ccccc1	29	1	-1	2	·
CCC(C)(C)NC(=O)C(c1ccc(OC)cc1)N(C(=O)CCC(=O)Nc1cc(C)on1)c1ccccc1OC (stereo not given)	-15	-2	8	-2	8
CC(C)NC(=O)Nc1ccc2c(c1)CC(=O)N([C@H](C)CO)C[C@H](C)[C@H](CN(C)S(=O)(=O)c1cccs1)O2	-11	-7	·	10	60*[16.7 µM]
CC(OC(=O)c1ccc(Cl)c(S(=O)(=O)Nc2ccc(F)cc2)c1)C(=O)NC(N)=O (stereo not given)	-30	40*	-1	-2	-6
Cc1oc(-c2ccc(Cl)cc2)nc1CN1CCCC(C(=O)N2CCOCC2)C1 (stereo not given)	11	2	-2	4	2
Cc1cccc(NC(=O)Nc2ccc3c(c2)C(=O)N(C)[C@@H]2CC[C@@H](CC(=O)O)O[C@H]2CO3)c1	4	1	·	-1	-26[16.7 µM]
